# TRHR PAM: qHTS for Small Molecule Agonists and Allosteric Enhancers of Human TRH Receptor: Primary Screen for Enhancers | TRHR cells, fluo-8 calcium fluorescence, EC20 TRH enhancement | 0.66% of 360,000 active | enhancement, % at 2 µM | Thyrotropin-releasing hormone receptor (Homo sapiens), P34981; in the data active means enhancement above about 30%; further: 0% is about no effect
# Target sequence (P34981 whole entry, looked up): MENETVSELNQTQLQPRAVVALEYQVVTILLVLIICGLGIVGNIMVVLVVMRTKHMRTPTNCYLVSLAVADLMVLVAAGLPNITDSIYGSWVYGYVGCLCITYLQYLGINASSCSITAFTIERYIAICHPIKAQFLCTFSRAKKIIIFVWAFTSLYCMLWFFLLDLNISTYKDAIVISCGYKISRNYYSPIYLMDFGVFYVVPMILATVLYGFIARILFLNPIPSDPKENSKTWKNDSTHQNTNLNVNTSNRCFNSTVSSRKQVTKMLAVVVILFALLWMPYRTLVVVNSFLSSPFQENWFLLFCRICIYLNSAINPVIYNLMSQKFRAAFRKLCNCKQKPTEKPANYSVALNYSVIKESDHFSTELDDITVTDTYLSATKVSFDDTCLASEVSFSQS
#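 Enhancer read-out: after compound pinning and an initial kinetic agonist-mode read, an EC20 of TRH (10 nM final) was injected and fluo-8 calcium signal (Ex 480/Em 530) followed at 1 s/cycle for 100 cycles in TRHR-expressing cells.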
# IL2 activator: qHTS of IL-2 Activators; 0.065% of 360,000 active; AID 652025, 2013; activation, % (series mostly up to about 46 µM); IL-2 activation reporter assay, cell-based qHTS; stimulated with anti-CD3/CD4/CD28 beads; in transgenic mouse T cells; in the data active means activation above about 50%; inconclusive means mostly about 30% to 49%; further: 0% is about no effect
#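 EGFP and DsRed fluorescence is measured by plate cytometry in unstimulated transgenic mouse T cells exposed to compound for 60 minutes, then stimulated 18 hours at 37 degrees C with anti-CD3/anti-CD4 beads plus anti-CD28.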
# MBNL1 CUG block: qHTS Assay for Inhibitors of MBNL1-poly(CUG) RNA binding. Potency, µM (top dose mostly 57.5 µM), for inactives: at the top dose activity change, negative = inhibition, hits mostly inhibitors. TR-FRET MBNL1-His/biotin-(CUG)12 binding, 665/545 ratio. AID 2675, 2010. 0.036% of 280,000 active; active means well fitted inhibition curve with a large enough effect in the signal ratio, with a control signal flat, not every such curve was filed as active; inconclusive means small, poorly fitted or top-dose-only effect, or effect the other way, or a change in a side signal; inactive means no such curve, though single readings can be large or run the other way; the % refers to the signal ratio; further: potency means the concentration at half of the fitted maximal effect; on the % scale 0 is the no-effect control and ±100 the full control effect
# Target sequence (Q9NR56 whole entry, looked up): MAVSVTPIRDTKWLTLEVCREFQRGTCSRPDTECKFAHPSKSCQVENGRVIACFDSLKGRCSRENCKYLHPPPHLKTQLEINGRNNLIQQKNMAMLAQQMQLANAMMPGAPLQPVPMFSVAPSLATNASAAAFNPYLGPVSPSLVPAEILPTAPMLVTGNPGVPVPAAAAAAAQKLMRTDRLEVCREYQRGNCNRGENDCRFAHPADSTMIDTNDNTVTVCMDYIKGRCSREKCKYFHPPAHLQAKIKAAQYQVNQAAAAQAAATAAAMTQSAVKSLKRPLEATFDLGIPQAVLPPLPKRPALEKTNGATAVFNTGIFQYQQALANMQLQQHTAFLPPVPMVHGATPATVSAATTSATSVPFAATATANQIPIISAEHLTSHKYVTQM
#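 TR-FRET readout: Ex 340 nm, 665/545 nm emission ratio, normalized to buffer-only (basal) and MBNL1-(CUG)12 controls. Complex of MBNL1-His with Biotin-(CUG)12, compounds 92 nM–58 uM, incubated 60 min at room temperature.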
# Epigenetic derep: Quantitative High-Throughput Screen for Regulators of Epigenetic Control; murine LDR cells, GFP reporter derepression, 30 h; Potency, µM (highest dose often 53.9 µM), for the others: top-dose GFP activation, usual class: activators; 0.2% of 280,000 active; further: potency means the concentration at half of the fitted maximal effect; % of control where 0% means no effect; nearly all actives have a fitted effect of over 60% in size
#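 In this reporter-derepression format, murine cells bearing a silenced integrated CMV-GFP locus incubate with test compound (30 h, 37 C), then are washed and imaged; fluorescent objects of 20–120 um count as induced cells.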
# TRHR ag: qHTS for Small Molecule Agonists and Allosteric Enhancers of Human TRH Receptor: Primary Screen for Agonists; TRHR cells, calcium flux fluo-8, FDSS agonist mode; activation, % at 2 µM; AID 493084, 2011; Thyrotropin-releasing hormone receptor (Homo sapiens), P34981; 0.18% of 360,000 active; in the data active means activation above about 30%; further: 0% is about no effect
#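 Agonist-mode FDSS calcium read (Ex 480/Em 530, 1 s cycles) in 1536-well TRHR cells with fluo-8 dye, after 10-cycle baseline and 23 nL compound addition; TRH at EC20 (10 nM final) added afterwards for the enhancer phase.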
# CBFb-RUNX1 inh: qHTS Assay for Compounds Blocking the Interaction Between CBF-beta and RUNX1 for the Treatment of Acute Myeloid Leukemia; Runt-related transcription factor 1 (Homo sapiens) + Core-binding factor subunit beta …; AlphaScreen CBFb-His/RUNX1-biotin binding, biochemical; Potency, µM (highest dose often 59.8 µM), without a hit: top-dose activity, negative = inhibition, actives largely listed as inhibitors; 230,000 tested, under 10 active; AID 1477, 2009; further: % of control where 0% means no effect
#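 Interaction loss through any mechanism counts as activity. Pre-formed complex of His-CBF-beta and biotin-RUNX1 (30 nM apiece) is incubated with compound 15 min, then with 50 ng nickel and 50 ng streptavidin beads for 90 min before AlphaScreen detection.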
# Parental c127i: Parental Cell Counter Screen Assay for Epigenetic Modulators: Hit Validation | shares compounds with Epigenetic derep | mouse c127i parental cells, fluorescent cell count, 30 h | Potency, µM, for inactives: at the top dose fluorescent cell count, usual class: activators | 20% of 60 active
# HCC4017 tox: HCC4017 Cell Viability Secondary Assay for qHTS Assay for Epigenetic Modulators; shares compounds with Epigenetic derep; HCC4017 NSCLC viability, CellTiter-Glo ATP luminescence, 72 h; Potency, µM (top dose mostly 46.1 µM), for inactives: top-dose activity change, negative = cytotoxicity, most hits filed as cytotoxic; 30% of 45 active; AID 493071, 2011
# H358 tox: H358 Cell Viability Secondary Assay for qHTS Assay for Epigenetic Modulators: Round 2. shares compounds with Epigenetic derep. H358 NSCLC viability, ATP luminescence, 72 h. Potency, µM (highest dose often 46.1 µM), inactives show top-dose activity change, negative = viability loss, usual class: cytotoxic. 30% of 45 active. AID 493074, 2011
# * marks the source's active call; other numbers are inactive results; ? = inconclusive; nt = not tested or not shown. Most compounds without a hit are left out; they make up all but 0.88% or so of the library. Unless noted, the call rests on the fitted dose curve; in most records, active means well fitted curve in the direction sought with a large enough effect; inconclusive means small, poorly fitted or top-dose-only effect, or another doubt; inactive means no such curve, though single readings can be large; an effect the other way counts as inactive or inconclusive.
SMILES,TRHR PAM,IL2 activator,MBNL1 CUG block,Epigenetic derep,TRHR ag,CBFb-RUNX1 inh,others
COc1ccc(Cl)cc1S(=O)(=O)NCCCn1ccnc1,22.3,-0.6,0.8%,nt,0.5,nt,
Cc1cc2nn(-c3ccc(F)cc3)nc2cc1N,32.1*,-2.1,15.9%,nt,-0.6,nt,
COc1ccc(CCN2C(=O)N(c3cccc(C)c3)C(=O)C2CC(=O)Nc2ccccc2)cc1OC (stereo unspecified),20.3,nt,nt,2.5%,-1.5,nt,
Cn1nc(-c2ccc(OCC(=O)Nc3ccc(Cl)cc3)cc2)c2ccccc2c1=O,35.3*,nt,nt,0.0%,-0.9,nt,
CC1=NN(c2nc3ccccc3[nH]2)C(=O)C1Cc1ccccc1 (stereo unspecified),-2.2,-0.2,7.7%,?,-1.2,?,Parental c127i=7.0%;HCC4017 tox=4.45µM*;H358 tox=7.91µM*
O=C(NCCc1ccccc1)c1ccc(Nc2nc3ccccc3n3nnnc23)cc1,2.7,nt,nt,10.6%,0.8,nt,
Cc1ccc(-n2[nH]c(C)c(/C=N/NC(=O)c3ccc([N+](=O)[O-])cc3)c2=O)c(C)c1,50.2*,nt,12.9%,-0.4%,-0.2,-13.8%,
COc1cccc(-c2nc(CS(=O)(=O)CC(=O)Nc3ccc(F)cc3F)c(C)o2)c1,30.5*,-0.4,-4.7%,nt,-0.1,nt,
Cc1cc(OCCn2ccnc2)cc(C(C)C)c1,-2.6,0.9,-1.2%,1.1%,-0.9,2.0%,
Cc1ccc(CCNC(=O)c2c3c(nc4ccccc24)C(=O)N(C2CCCCC2)C3)cc1,-1.8,nt,nt,1.5%,-0.6,nt,
COc1ccc(C(=O)NNC(=O)c2ccc3ccccc3c2)cc1,nt,-0.3,nt,nt,nt,nt,
COc1cc(/C=C2/SC(=S)N(CC3CCCO3)C2=O)ccc1O (stereo unspecified),8.2,-6.5,?,3.1%,64.2*,-19.9%,
Cc1nn(C)cc1/C=N/NC(=S)Nc1ccccc1,-3.0,-2.7,20.5%,3.98µM*,0.1,-6.6%,
CCSCCOC(=O)C1=C(C)NC(=O)NC1c1ccc2c(c1)OCO2 (stereo unspecified),36.6*,-1.6,-6.2%,-1.0%,-0.2,4.9%,
COC(=O)c1cc(=O)n(Cc2cccs2)c(=Nc2ccccc2)s1,-0.2,-0.7,-8.7%,17.8µM*,0.7,-22.1%,
Cc1ccc(Cl)cc1NC(=O)C1CCCN(S(=O)(=O)c2c(C)noc2/C=C/N(C)C)C1 (stereo unspecified),-1.7,nt,nt,6.1%,0.6,nt,
CC1CN(c2ccc(NS(=O)(=O)c3ccccc3)cc2C(=O)O)CC(C)O1 (stereo unspecified),3.1,-0.1,-8.4%,0.0%,0.3,11.7%,
Cc1ccccc1N(C(=O)c1snc(C(N)=O)c1N)C(C(=O)NCC1CCCO1)c1ccc(F)cc1 (stereo unspecified),39.7*,1.2,8.1%,nt,-0.6,nt,
Cc1cc(=O)n(Cc2ccccc2Cl)c2c1c(C)nn2-c1ccccc1,1.1,nt,nt,0.8%,1.1,nt,
COc1cccc(C(c2sc3ncnn3c2O)N2CCN(C(=O)c3ccco3)CC2)c1 (stereo unspecified),37.2*,-3.1,7.8%,-1.0%,-1.1,-2.4%,
Cc1ccc(Cl)cc1NC(=O)c1cc2c(=O)n3cccc(C)c3nc2n1C,7.2,nt,nt,0.0%,-0.2,nt,
CC(=O)Nc1ccc(N=Cc2c(O)c3ccccc3oc2=O)cc1,-2.3,-4.2,-5.8%,nt,-0.1,nt,
COc1ccccc1C1NC(=O)NC(C)=C1C(=O)OCc1ccccc1 (stereo unspecified),-0.9,-0.7,8.9%,nt,-0.5,nt,
Oc1c(C=C2N=c3ccccc3=N2)sc(=S)n1-c1ccccc1,3.4,0.0,-7.7%,3.2%,-1.0,-1.2%,
O=C(NCc1cccc(Cl)c1)NCc1noc2ccccc12,-4.5,nt,nt,1.7%,0.1,nt,
SMILES,TRHR PAM,IL2 activator,MBNL1 CUG block,Epigenetic derep,TRHR ag,CBFb-RUNX1 inh,others
CCCn1c(-c2cccc(F)c2)nc2c1c(=O)[nH]c(=O)n2Cc1ccccc1,-3.6,-0.8,-5.7%,nt,-0.5,nt,
CCCNc1c(F)c(F)c2c(C)c3ccccc3nc2c1F,8.5,-0.2,20.5%,?,33.8*,5.7%,
Cc1nc(CSc2nsc(/C=C/N(C)C)c2C#N)cs1,-3.5,1.2,nt,6.31µM*,23.0,-26.9%,Parental c127i=10.0%
COc1cccc(CN2CCN(Cc3cccc(Oc4ccccc4)c3)CC2)c1OC,31.5*,-1.5,-2.0%,nt,-0.5,nt,
CCC(=O)N1CCN(c2ccc(NC(=O)c3ccc([N+](=O)[O-])o3)cc2Cl)CC1,-8.0,-7.2,nt,?,1.1,5.9%,Parental c127i=4.0%;HCC4017 tox=2.81µM*;H358 tox=1.41µM*
O=C(Nc1nc2ccc(F)cc2s1)C1CC(=O)N(c2ccc3c(c2)OCCO3)C1 (stereo unspecified),-5.0,0.4,nt,nt,0.3,nt,
O=C(Cn1c(=O)n(Cc2ccc(F)cc2)c(=O)c2sc3ccccc3c21)Nc1ccc(F)cc1F,-2.9,nt,nt,?,4.0,nt,Parental c127i=1.0%
CCOC(=O)c1c(C)[nH]c(C)c1S(=O)(=O)NCC(=O)Nc1cccc(C#N)c1,-3.5,nt,nt,-0.4%,0.2,nt,
CCC/C(=N\NC(=O)c1csc(C)c1C)c1cccs1,35.3*,-1.9,-3.5%,-1.0%,-0.5,4.5%,
CC(C)C[C@H]1CN=C(Nc2ccccc2)N1CCc1cccc(F)c1,nt,-2.2,nt,nt,nt,nt,
CC[C@]1(O)C[C@@H]2CN(CCc3c([nH]c4ccccc34)[C@@](C(=O)OC)(c3cc4c(cc3OC)N(C)C3[C@]45CCN4CC=C[C@](CC)(C45)[C@@H](OC(C)=O)[C@]3(O)C(=O)OC)C2)C1 (stereo partly specified),nt,nt,nt,2.1%,nt,12.4%,
CCn1c(C)nc2cc(C(=O)n3cc(C(=O)c4cc(F)ccc4O)cn3)ccc21,30.2*,nt,-3.6%,-1.0%,1.0,4.6%,
Oc1c(N=Nc2ccccn2)ccc2ccccc12,-2.4,-0.3,?,10µM*,2.1,nt,Parental c127i=2.0%;HCC4017 tox=1.99µM*;H358 tox=1.25µM*
Cc1ccccc1C(=O)NNC(=S)NC(=O)c1ccccc1,-23.0,-0.4,1.9%,1.0%,58.9*,10.0%,

# Assay outcomes (PubChem BioAssay)
